Hits are enriched below; roughly 10% of the tested compounds scored in any of these assays.
Lamin A splicing: changes lamin A minigene splicing in HeLa cells; 200,000 compounds, 0.01% hits; AID 1487; Potency, µM (titrated, usually from 46.1 µM), inactives show at the highest dose ratio change, negative = inhibition, actives largely listed as inhibitors; HeLa LMNA splicing GFP/RFP minigene ratio, 48 h; active means well fitted inhibition curve with a large enough effect in the signal ratio, with a control signal flat, not every such curve was filed as active; inconclusive means small, poorly fitted or top-dose-only effect, or effect the other way, or a change in a side signal; the % refers to the signal ratio; further: potency means the concentration at half of the fitted maximal effect
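S3 HeLa cells stably expressing lamin A-EGFP splicing minigene plus DsRed2, 600 cells/well, 48 h compound exposure at 37C. Laser-scanning cytometry; analysed as GFP (500-530 nm)/RFP (575-640 nm) total intensity ratio; 0.5% DMSO vehicle.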
HPGD block: inhibitors of human 15-hydroxyprostaglandin dehydrogenase (HPGD); P15428; purified HPGD, NADH fluorescence kinetic, PGE2 substrate; Potency, µM, for inactives: top-dose activity change, negative = inhibition, hits mostly inhibitors; 150,000 compounds, 4.3% hits; further: potency means the concentration at half of the fitted maximal effect
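20 nM HPGD preincubated 15 min at room temperature with compound in 50 mM Tris-HCl pH 8, 0.01% Tween 20. Started with 1 mM NAD+ and 30 uM prostaglandin E2; NADH fluorescence (360/450 nm) read 5 times over 30-s intervals, last minus first.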
ALDH1A1 inh: blocks purified human ALDH1A1 activity | P00352 | Purified ALDH1A1, NADH fluorescence, propionaldehyde substrate | Potency, µM (titrated, usually from 75.3 µM), for the others: at the top dose activity, negative = inhibition, hits mostly inhibitors | 220,000 compounds, 7.3% hits;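 further: potency means the concentration at half of the fitted maximal effect; plate controls were no enzyme wells and a reference inhibitor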
Target sequence (P00352 whole entry, looked up): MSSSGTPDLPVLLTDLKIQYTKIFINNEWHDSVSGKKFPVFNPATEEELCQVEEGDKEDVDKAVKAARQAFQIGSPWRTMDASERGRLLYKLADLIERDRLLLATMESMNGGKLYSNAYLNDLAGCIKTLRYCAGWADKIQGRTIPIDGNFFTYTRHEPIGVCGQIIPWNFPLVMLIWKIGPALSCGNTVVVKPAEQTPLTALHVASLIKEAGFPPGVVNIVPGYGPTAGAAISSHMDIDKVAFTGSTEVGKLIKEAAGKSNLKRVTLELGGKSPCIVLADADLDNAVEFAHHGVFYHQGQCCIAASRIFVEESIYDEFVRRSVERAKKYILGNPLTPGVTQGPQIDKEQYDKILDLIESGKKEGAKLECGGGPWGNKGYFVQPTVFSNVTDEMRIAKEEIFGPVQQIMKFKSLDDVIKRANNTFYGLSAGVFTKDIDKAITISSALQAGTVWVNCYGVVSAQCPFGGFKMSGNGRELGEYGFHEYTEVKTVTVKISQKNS
Luc counter: blocks Kinase-Glo luciferase, a counter-screen artifact; Q27757; Kinase-Glo luciferase, ATP luminescence, 8 min; Potency, µM (highest dose often 38.3 µM), for inactives: top-dose activity change, negative = inhibition, usual class: inhibitors; 200,000 compounds, 0.28% hits; active means well fitted inhibition curve with a large enough effect; inconclusive means small, poorly fitted or top-dose-only effect; further: potency means the concentration at half of the fitted maximal effect; nearly all actives have a fitted effect of over 60% in size
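Compound is pinned into ATP-containing buffer (10 uM ATP, imidazole pH 7.2, 7 mM MgCl2). Kinase-Glo luciferase reagent is then added. Light output is recorded following an 8-min room-temperature incubation.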
PNC inhibitor: blocks assembly of the perinucleolar compartment; PC3M PTB-GFP, PNC prevalence imaging, 16 h; hits give low values; AID 2417; 140,000 compounds, 3.1% hits; activity change (PNC), negative = inhibition, % at 10 µM;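 active means readout at or below -70, meaning at least 70% loss of cells showing the perinucleolar compartment, a nuclear body marking cancer cells; inconclusive means readout between -30 and a set limit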;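 further: plate controls were DMSO wells for no effect and camptothecin positive control wells for full effect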
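Read-out is percentage of cells bearing a perinucleolar compartment, from automated 20x imaging of fixed, Hoechst-stained PC3M PTB-GFP cells. Cells were seeded 4 h, then exposed 16 h to compound (23 nl of library stock) in duplicate plates.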
* = called active by the depositor; ? = inconclusive; / = no result given; [ ] = remark or other dose. Unless noted, the call rests on the fitted dose curve; in most records, active means well fitted inhibition curve with a large enough effect (not every such curve was filed as active); inconclusive means small, poorly fitted or top-dose-only effect, or another doubt; inactive means no such curve, though single readings can be large or run the other way. Unless noted, on the % scale 0 is the no-effect control and ±100 the full control effect.

SMILES	Lamin A splicing	HPGD block	ALDH1A1 inh	Luc counter	PNC inhibitor
CCCCOc1ccc(C2C(=O)N(C3CCCCC3)CC(=O)N2CCCC)cc1 (stereo not given)	2%[46 µM]	/	/	/	/
CC(C)(C)CC(=O)N1CCC(c2nc3c(nnn3Cc3c(F)cccc3Cl)c(=O)[nH]2)CC1	-4%	/	3%	/	29
CCOc1ccc(C(=O)Nc2c(C(N)=O)oc3ccccc23)cc1	?	?	-2%	-1%	-119*
C=CCCCCCCCCCCC/C=C/C(O)COC(C)=O (stereo not given)	?	-28%	-5%	1%	/
COCCCNC(=O)NC(CCC(C)C)c1c(-n2cccc2)sc2c1CCN(C)C2 (stereo not given)	0%[46 µM]	/	/	/	/
NC(=O)CCCCC(N)=O	/	-17%	-7%	/	/
Cc1ccc2[nH]c(=O)c(CN(Cc3ccccc3)C(=S)NCCCN(C)C)cc2c1	?	/	-5%	13µM*	/
S=P(N1CC1)(N1CC1)N1CC1	?	10µM*	-4%	-6%	/
Cc1cc(O)c(/C=N/Nc2ccccc2Cl)c(=O)o1	13%	-20%	10µM*	-2%	19
Cn1cc(-c2nc3cnc(Oc4cccc(Cl)c4)nc3n(CCC#N)c2=O)c2ccccc21	/	-3%	2%	-1%	/
Cc1cc[n+](-c2[nH]c(=O)sc2/C=N/N=C(\[O-])c2ccccc2)cc1C	3%[46 µM]	/	22µM*	-4%	/
CC(=O)Nc1cccc(-c2nnc(SCC(=O)n3c4c(c5ccccc53)CCCC4)n2C)c1	4%	-12%	22µM*	-5%	-21
CCCCNC(=O)CSc1nc2ccccc2n1S(=O)(=O)c1ccc(Cl)cc1	-4%	2µM*	14%	4%	-119*
O=[N+]([O-])c1ccc(COc2cccc(CNc3ccc(F)cc3)c2)cc1	?	-8%	14µM*	4%	?
CC(C)COC(=S)Nc1ccccc1	8%	11µM*	25µM*	6%	3
Cc1ccc(C(CC(=O)c2ccco2)SCCO)cc1 (stereo not given)	?	-13%	-10%	-8%	7
O=C1CC(N2CCC(c3nc4ccccc4[nH]3)CC2)C(=O)N1c1ccccc1F (stereo not given)	-11%[46 µM]	/	10µM*	-1%	/
Cc1cc(C)c(-n2[nH]nnc2=S)c(C)c1	/	/	22µM*	/	/
O=C(NCc1ccco1)c1cc2sccc2n1Cc1ccccc1	?	16µM*	?	1%	178
O=C(O)/C=C/C(=O)Nc1ccc2c(c1)NC(=O)CO2	/	/	22µM*	-1%	/
Cn1cc(S(=O)(=O)N2CCCCC2)cc1C(=O)NCc1ccc(Cl)cc1	5%[46 µM]	/	/	/	/
Cc1ccc(CSc2nc3ccc(NC(=O)CC(C)C)cc3s2)cc1	20%[46 µM]	/	/	/	/
COc1ccc(-c2csc(Nc3cccnc3)n2)cc1	?	-22%	28µM*	3%	-24
Clc1cccc2sc(N3CCCCC3)nc12	23%	?	-2%	-1%	-82*
Cc1ccc(S(=O)(=O)N2CCC(=O)N(CCOCc3cccc(C)c3)CC2)cc1	?	1%	-11%	2%	67
SMILES	Lamin A splicing	HPGD block	ALDH1A1 inh	Luc counter	PNC inhibitor
Cc1ccc(S(=O)(=O)CCN2CCN(c3ccccn3)CC2)cc1	/	/	13µM*	/	/
CC(C)C1Nc2ccc(C(=O)O)cc2C2C=CCC21 (stereo not given)	/	/	?	-7%	/
Cc1ccc(N(C)S(=O)(=O)c2ccc3[nH]c(=O)ccc3c2)cc1	12%[46 µM]	/	/	/	/
COc1cc(C(=O)N2CCC(O)(c3ccccc3)CC2)cc(OC)c1OC	-1%	-3%	11%	0%	7
S=C(N=Nc1ccccc1)NNc1ccccc1	-6%	?	11µM*	-7%	-24
CCN(CC)S(=O)(=O)c1ccc(C(=O)NCc2n[nH]c(=S)n2Cc2ccccc2)cc1	7%	-10%	2.5µM*	-5%	-23
CC(C)(C)c1cc(=O)[nH]c(SCc2ccccc2)n1	/	/	-11%	-1%	/

High-throughput results as filed in PubChem.
